According to publication PMC9911399, “Two distinct binding modes provide the RNA-binding protein RbFox with extraordinary sequence specificity”:
Residue numbers refer to the chain shown, from its start. The full ranking holds about 16,000 sequences; the median of “ka relative to ugcaugu” is about 0.096, and the highest 2% start at about 0.35. Many of the other results were omitted from the sample, so the highest values are more common in it than they were.

T1: RBFOX1 RRM RbFoxmut (Fox-RRM*) (Homo sapiens, UniProt Q9NWB1 109-208, R118D;E147R;N151S;E152T)
T1 sequence: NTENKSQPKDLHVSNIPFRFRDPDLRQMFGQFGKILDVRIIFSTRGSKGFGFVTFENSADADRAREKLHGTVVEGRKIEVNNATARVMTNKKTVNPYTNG

B1: AAAUCUU (DNA:RNA)
RNA: GGGAGACCGGAAUUCAGAUUGUCCAAAUCUUUUAAAUCCCGUCGUAGCCACCA
DNA 1: CAATCTGAATTCCGGTCTCCC
DNA 2: TGGTGGCTACGACGGGATT
B2: UGAGAAU (DNA:RNA)
RNA: B1 RNA with A25U, A26G, U28G, C29A, U30A
DNA 1: CAATCTGAATTCCGGTCTCCC
DNA 2: TGGTGGCTACGACGGGATT
B3: GCUUAUG (DNA:RNA)
RNA: B1 RNA with A25G, A26C, A27U, C29A, U31G
DNA 1: CAATCTGAATTCCGGTCTCCC
DNA 2: TGGTGGCTACGACGGGATT
B4: CCUACGU (DNA:RNA)
RNA: B1 RNA with A25C, A26C, A27U, U28A, U30G
DNA 1: CAATCTGAATTCCGGTCTCCC
DNA 2: TGGTGGCTACGACGGGATT
B5: CACCCGC (DNA:RNA)
RNA: B1 RNA with A25C, A27C, U28C, U30G, U31C
DNA 1: CAATCTGAATTCCGGTCTCCC
DNA 2: TGGTGGCTACGACGGGATT
B6: UACUGGU (DNA:RNA)
RNA: B1 RNA with A25U, A27C, C29G, U30G
DNA 1: CAATCTGAATTCCGGTCTCCC
DNA 2: TGGTGGCTACGACGGGATT
B7: UGGAGUG (DNA:RNA)
RNA: B1 RNA with A25U, A26G, A27G, U28A, C29G, U31G
DNA 1: CAATCTGAATTCCGGTCTCCC
DNA 2: TGGTGGCTACGACGGGATT
B8: CGGAUGC (DNA:RNA)
RNA: GGGAGACCGGAAUUCAGAUUGUCCCGGAUGCUUAAAUCCCGUCGUAGCCACCA
DNA 1: CAATCTGAATTCCGGTCTCCC
DNA 2: TGGTGGCTACGACGGGATT
B9: UGGAUCG (DNA:RNA)
RNA: B8 RNA with C25U, G30C, C31G
DNA 1: CAATCTGAATTCCGGTCTCCC
DNA 2: TGGTGGCTACGACGGGATT
B10: UGGAGAG (DNA:RNA)
RNA: B8 RNA with C25U, U29G, G30A, C31G
DNA 1: CAATCTGAATTCCGGTCTCCC
DNA 2: TGGTGGCTACGACGGGATT
B11: UGGAUCC (DNA:RNA)
RNA: B8 RNA with C25U, G30C
DNA 1: CAATCTGAATTCCGGTCTCCC
DNA 2: TGGTGGCTACGACGGGATT
B12: GGAUCCG (DNA:RNA)
RNA: B1 RNA with A25G, A26G, U30C, U31G
DNA 1: CAATCTGAATTCCGGTCTCCC
DNA 2: TGGTGGCTACGACGGGATT
B13: CGGACUG (DNA:RNA)
RNA: B8 RNA with U29C, G30U, C31G
DNA 1: CAATCTGAATTCCGGTCTCCC
DNA 2: TGGTGGCTACGACGGGATT
B14: UGGACUG (DNA:RNA)
RNA: B8 RNA with C25U, U29C, G30U, C31G
DNA 1: CAATCTGAATTCCGGTCTCCC
DNA 2: TGGTGGCTACGACGGGATT
B15: UGGAUGG (DNA:RNA)
RNA: B8 RNA with C25U, C31G
DNA 1: CAATCTGAATTCCGGTCTCCC
DNA 2: TGGTGGCTACGACGGGATT
B16: UGGAGAC (DNA:RNA)
RNA: B8 RNA with C25U, U29G, G30A
DNA 1: CAATCTGAATTCCGGTCTCCC
DNA 2: TGGTGGCTACGACGGGATT
B17: CGGAGUG (DNA:RNA)
RNA: B8 RNA with U29G, G30U, C31G
DNA 1: CAATCTGAATTCCGGTCTCCC
DNA 2: TGGTGGCTACGACGGGATT
B18: UGGAUGC (DNA:RNA)
RNA: B8 RNA with C25U
DNA 1: CAATCTGAATTCCGGTCTCCC
DNA 2: TGGTGGCTACGACGGGATT
B19: UAAGGAG (DNA:RNA)
RNA: B1 RNA with A25U, U28G, C29G, U30A, U31G
DNA 1: CAATCTGAATTCCGGTCTCCC
DNA 2: TGGTGGCTACGACGGGATT
B20: AGUAGGG (DNA:RNA)
RNA: B8 RNA with C25A, G27U, U29G, C31G
DNA 1: CAATCTGAATTCCGGTCTCCC
DNA 2: TGGTGGCTACGACGGGATT

These binders were tested against T1, RBFOX1 RRM RbFoxmut (Fox-RRM*) (assay: EMSA; HiTS-Eq, 1 nM pool, 10 min; buffer printed only for the single-RNA assays: 10 mM Tris pH 7.5, 150 mM NaCl, 3.4 mM EDTA, 0.001% NP-40, 30 C). Details: tags: His6 N-terminal (pET28a); label: 5' 32P.
Outline: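 Relative association constants, normalised to the cognate motif, were derived by comparing read counts of each RNA species with those of the control reaction. The RNA sequenced was the free fraction, separated by 8% native PAGE after a 10 min equilibration in 50 µL of 1 nM 5′-radiolabelled RNA (7 randomized nucleotides) with increasing concentrations of purified wild-type or mutant RbFox RRM.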
With B1 the binding signal was 0.0581 KA relative to UGCAUGU. In the case of B2, the binding signal is reported as 0.092 KA relative to UGCAUGU. With B3 the binding signal was 0.142 KA relative to UGCAUGU. B4 was tested, and the binding signal was 0.146 KA relative to UGCAUGU. B5 was tested, and the binding signal was 0.0852 KA relative to UGCAUGU. In the case of B6, the binding signal is reported as 0.103 KA relative to UGCAUGU. For B7, the binding signal was 0.45 KA relative to UGCAUGU. In the case of B8, the binding signal is reported as 0.189 KA relative to UGCAUGU. B9 was tested, and the binding signal was 0.597 KA relative to UGCAUGU. For B10, the binding signal was 0.108 KA relative to UGCAUGU. In the case of B11, the binding signal is reported as 0.211 KA relative to UGCAUGU. With B12 the binding signal was 0.153 KA relative to UGCAUGU. In the case of B13, the binding signal is reported as 0.353 KA relative to UGCAUGU. B14 was tested, and the binding signal was 0.418 KA relative to UGCAUGU. In the case of B15, the binding signal is reported as 0.332 KA relative to UGCAUGU. In the case of B16, the binding signal is reported as 0.0876 KA relative to UGCAUGU. In the case of B17, the binding signal is reported as 0.198 KA relative to UGCAUGU. With B18 the binding signal was 0.438 KA relative to UGCAUGU. B19 was tested, and the binding signal was 0.11 KA relative to UGCAUGU. B20 was tested, and the binding signal was 0.0759 KA relative to UGCAUGU.
